The list is a sample of the results.
aSyn 5UTR act – Activators working through SNCA 5'UTR binding (MLPCN); alpha-synuclein 5'UTR reporter, activators screen; 7.1% of 300,000 active; activity score, % (tested at 7.5 µM), hits read low; AID 1814; in the data active = activity score below about -60%
* = called active by the depositor.

SMILES | aSyn 5UTR act
O=C(/C=C/c1ccc2c(c1)OCO2)c1ccc[nH]1 | -279*
Nc1nc2c(C(=O)N3CCOCC3)nnn2c2ccccc12 | -66*
CCOC(=O)/C(C#N)=C/C=C1/C=CC=CN1C | -63*
Clc1ccccc1N1CCN(Cc2c[nH]c3ccccc23)CC1 | 64
COCc1cccc(NC(=O)CCc2ccccc2)c1 | -99*
CCCCOc1ccc(-c2ncc(N)cn2)cc1 | -95*
COc1ccc(CNS(=O)(=O)c2cc3c(cc2C)N(C)CCO3)cc1 | -65*
O=C(NCCc1ccc(F)cc1)c1coc(=O)c(Br)c1 | -64*
CCOC(=O)Cn1c(S(=O)(=O)Cc2ccccc2Cl)nc(-c2ccccc2)c1-c1ccccc1 | 54
O=C(Nc1ccc2oc(-c3ccncc3)nc2c1)c1cccs1 | -114*
COc1cccc(NC(=O)c2ccc3c(c2)N(C)CCS3)c1 | -117*
Cc1c(C(=O)N2c3ccccc3CC2C)oc2ccccc12 (stereo not given) | -76*
O=C(/C=C/c1ccoc1)c1ccccc1O | -76*
COC(=O)CCC(=O)c1oc2ccc(Br)cc2c1N | -83*
COCCNC(=O)c1cc(-c2cccs2)on1 | -289*
COc1cc(NC(=O)c2cc3nc(C4CC4)cc(C(F)(F)F)n3n2)c(OC)cc1Cl | -70*
O=C(COc1ccc(F)cc1)Nc1ccc2c(c1)OCCO2 | -144*
COc1ccc(/C(C)=N/Nc2ccc(F)cc2F)c(O)c1 | -97*
CC(C)(C)c1nnc2sc(SCC(=O)c3ccc4c(c3)OCCO4)nn2c1=O | -156*
c1ccc2oc(NC3=NCN(C4CCCCC4)CN3)nc2c1 | -174*
CSc1nc(Cl)cc(Nc2ccc(O)cc2)n1 | -79*
Cc1ccc(-c2cc3nc(C)cc(NCc4ccco4)n3n2)cc1 | -157*
Cc1ccc(NC(=O)CCc2ccc(C)o2)c(Br)c1 | -72*
CCOc1ccc2nc(N3CCOCC3)nc(C)c2c1 | -178*
OC(CNc1ncnc2sccc12)c1ccccc1 (stereo not given) | -97*
SMILES | aSyn 5UTR act
CCOC(=O)N/N=C\c1ccc(OC/C=C/c2ccccc2)cc1 | -73*
Fc1ccc(Nc2nc(-c3ccncc3)cs2)cc1 | -114*
O=[N+]([O-])c1ccc(O)c2ncccc12 | 72
CCOCC(=O)Nc1nnc(C2CCCCC2)s1 | -123*
O=c1oc2ccccc2cc1-c1cn2ccccc2n1 | 98
O=[N+]([O-])c1cc(/C=N/O)ccc1Oc1ccccc1Cl | -65*
O=C(O)CCCn1c(O)c(C=C2N=c3ccccc3=N2)sc1=S | -89*
O=C(Nc1ccc(Br)cc1)N1CCc2ccccc2C1 | -161*
COc1cccc(NC(=S)N/N=C2/CCCCc3ccccc32)c1 | -178*
Cc1cc(C(=O)COc2ccccc2C(N)=O)c(C)n1C1CC1 | -76*
CCOc1ccc(C(=O)Nc2nnc(SCC(=O)NCC3CCCO3)s2)cc1 (stereo not given) | 76
COCCNC(=O)c1ccc2c3n(nc2c1)-c1ccc(Cl)cc1CO3 | -164*
CCCCCCOc1ccc(/C(N)=N/O)cc1 | -173*
O=C(Cc1ccc(Cl)cc1)c1ccc(O)cc1 | -151*
NS(=O)(=O)c1ccc2nc(NC(=O)c3ccc(Br)o3)sc2c1 | -141*
O=C(NCCc1ccc(Cl)cc1)c1ccc2c(c1)OCO2 | -121*
CC(=O)c1c(C)nc(-c2ccc(Cl)cc2)nc1N | -239*
Cc1ccc(-c2nnc(-c3ccccc3)o2)cc1 | -77*
Cc1ccc(SCC(=O)c2c(C)nc3ccccn23)cc1 | -85*
COc1ccccc1/C=C/C(=O)NC(=S)NC(C)C | -93*
Cc1ccc2c(c1)COc1c3ccc(C(=O)NCCO)cc3nn1-2 | -158*
O=C(NNc1ncnc2ccccc12)c1cccc(Cl)c1 | -84*
O=c1cc(-c2ccccc2)[nH]c2ccccc12 | 68
Cc1nc(NC(=S)Nc2ccccc2)sc1C | -166*
C/C(=N\NC(=O)C(N)=O)c1ccc(NC(=O)c2cccs2)cc1 | -140*
SMILES | aSyn 5UTR act
Cc1nc2sc(C(=O)Nc3ccccc3)c(N)c2c(C)c1[N+](=O)[O-] | -79*
COc1ccc(O)c(/C=C(\C#N)C(=O)Nc2cccnc2)c1 | -80*
COc1ccc(C(=O)C(CN2CCOCC2)c2ccccc2)cc1F (stereo not given) | -108*
S=C(Nc1ccc(Cl)cc1Cl)NC1CCCCC1 | -127*
O=C(CSc1nnc(-c2ccccc2O)o1)N1CCOCC1 | -69*
Cc1nc2ccc3nc(NC(=O)c4ccco4)sc3c2s1 | -152*
O=C(CCc1nnc(-c2ccc(-c3ccccc3)cc2)o1)NCCc1ccccn1 | 90
COc1ccc(S(=O)(=O)n2ccc(-c3ccc4c(c3)CCC(C)(C)O4)n2)cc1 | -103*
C=CCOc1ccc2c(OC)c3ccoc3nc2c1OC | -81*
Cc1cc(NC(=O)CSc2cn(CCNC(=O)c3ccc(Cl)cc3)c3ccccc23)no1 | -90*
CCOC(=O)c1snc(C(=O)NC2CCCCC2)c1N | -150*
Cc1ccc(OCc2cc(C(=O)N3CCN(c4ccccc4)CC3)no2)cc1C | -155*
CCOC(=O)c1ccc(Nc2cc(C)nc(-c3ccccc3)n2)cc1 | -213*
O=C(Nc1ccc2c(c1)OCCO2)C1CC(c2ccccc2Cl)=NO1 (stereo not given) | -124*
COc1ccc2cc(CCNC(=O)c3ccco3)c(=O)[nH]c2c1 | -117*
COc1ccc(/C(C)=N/Nc2ccccc2Cl)c(O)c1 | -102*
O=S(=O)(c1ccc(-c2nc3ccccc3s2)cc1)N1CCCC1 | -118*
CCC1CCCCN1CCCNC(=O)c1ccc2nc(N3CCC(C)CC3)sc2c1 (stereo not given) | -292*
CCN1CCN(C(=O)c2ccc3c(=O)n(CCc4ccccc4)c(=O)[nH]c3c2)CC1 | -72*
COCCNc1c(-c2cc3ccc(C)c(C)c3[nH]c2=O)nc2ccccn12 | -153*
COc1ccc(C(NC(=O)C(C)C)c2ccc3cccnc3c2O)cc1 (stereo not given) | 79
O=C(Cn1cnc2ccccc21)c1ccc(Cl)cc1 | -71*
Cc1cc(C(=O)CSc2nnnn2C)c(C)n1-c1ccc2c(c1)OCCO2 | -125*
COc1ccccc1C(=O)NNC(=O)c1cccc([N+](=O)[O-])c1 | -62*
COc1cc(/C=C(\C#N)c2nc3ccccc3[nH]2)ccc1OC(=O)c1ccco1 | -174*
SMILES | aSyn 5UTR act
COc1ccc(C)cc1Nc1nc(N)c2ccccc2n1 | -102*
Cc1csc(NC(=O)c2ccc(Cl)nc2)n1 | -93*
Cc1nc2cc(NCc3nc4ccccc4n3Cc3ccccc3)ccc2n1C | -96*
Nc1ccc(OC(=O)Nc2ccc(O)cc2)cc1 | 91
O=C1CN(C(=O)OCc2ccccc2)c2ccccc2N1 | -89*
CCC(=O)NCCc1nc2cc(NC(=O)c3ccco3)ccc2n1C | -73*
CC(C)(C)c1ccc(OCC(=O)N2CCCCCC2)c(Br)c1 | -144*
COc1ccccc1N1CCN(/N=C/c2cccc(Cl)c2)CC1 | -196*
NC(=O)C1CC(=O)N(c2ccc(OCc3ccc(F)cc3)cc2)C1 (stereo not given) | -113*
N/C(=N\OC(=O)c1ccc2c(c1)OCO2)c1ccc(Cl)cc1 | -165*
COc1ccc(C2Nc3ccccc3C(=O)N2c2ccc(C)cc2)cc1Cn1cc([N+](=O)[O-])cn1 (stereo not given) | -87*
O=C(Nc1nc2ccc(F)cc2s1)c1ccccn1 | 102

Bioassay records: PubChem, Broad Institute
